Reference: PubChem BioAssay (EPA / NIEHS)
Several values for one entry are separate records, joined by “and”; a condition that tells them apart may be missing. Identical values can stand only once. Inconclusive results are not listed. More than one record can exist for a structure, and the calls need not agree. Activity calls are given as the source filed them. Rule for the calls: active = hit-call score of the fitted dose curve at least 0.9, where 1 is the maximum; inconclusive = response in the unintended direction; inactive = score below 0.9.

Experiment: ACEA_ER_80hr: ACEA Biosciences xCELLigence Real-Time Cell Analysis on Estrogen Receptor Agonism for Proliferation (AID 2282667)
Settings: T47D proliferation, impedance (xCELLigence), 80 h
Description: ACEA_ER is a cell-based, single-readout assay that uses T47D, a human breast cell line, with measurements taken at 80 hours after chemical dosing in a 96-well plate, although TO2 (mc0.srcf) used a 384-well plate. Differences in plate size can be ignored given data normalization.ACEA_ER_80hr is one of two assay component(s) measured or calculated from the ACEA_ER assay. It is designed to make measurements of real-time cell-growth kinetics, a form of growth reporter, as detected with electrical impedance signals by Real-Time Cell Electrode Sensor (RT-CES) technology.Data from the assay component ACEA_ER_80hr was analyzed into 1 assay endpoint. This assay endpoint, ACEA_ER_80hr_Positive, was analyzed in the positive analysis fitting direction relative to DMSO as the negative control and baseline of activity. Using a type of growth reporter, measures of the cells for gain-of-signal activity can be used to understand the signaling at the pathway-level as they relate to the gene ESR1. Furthermore, this assay endpoint can be referred to as a primary readout, because this assay has produced multiple assay endpoints where this one serves a signaling function. To generalize the intended target to other relatable targets, this assay endpoint is annotated to the nuclear receptor intended target family, where the subfamily is steroidal.
The xCELLigence system Multi-E-Plate stations were used to measure the time-dependent response to chemicals. Each compound was tested in an eight-point, 1:4 serial dilution series starting at a maximum final concentration of 100 uM. A maximum starting concentration of 0.5% DMSO was present in the 100 uM chemical samples and was diluted along with the test article dilution series. The screen was performed in biological duplicate using two separate, 96-well, E-Plates 96 for each dilution series (n = 2). Positive controls (MG132 and E2) and a negative control (assay media) were tested in quadruplicate on each testing plate. […] Reference compounds were tested with 8 concentrations with 1:5 serial dilutions. All screening was carried out by ACEA Biosciences, Inc. (San Diego, CA). T-47D cells purchased from ATCC were maintained in RPMI1640 media supplemented with 10% characterized fetal bovine serum (FBS). […] Cells were then detached and seeded in E-Plates 96 in assay medium. After overnight monitoring of growth once every hour, compounds were added to […] cells and remained in the medium until the end of the experiment. Cellular responses were then recorded once every 5 min for the first 5 h, and once every hour for an additional 100 h.

Row | SMILES | AC50 | outcome
1 | C[C@@H]1C[C@H]2[C@@H]3CCC4=CC(=O)C=C[C@]4(C)[C@@]3(F)[C@@H](O)C[C@]2(C)[C@@]1(O)C(=O)COP(=O)(O)O | 685 nM (active) | inactive
2 | CN1CCN(c2ccccc2/C=C2\SCCN(c3ccc(Cl)c(Cl)c3)C2=O)CC1 | – | inactive
3 | CC1=C(/C=C/C(C)=C/C=C/C(C)=C/C(=O)O)C(C)(C)CCC1 | 1.33 nM (active) | –
4 | CCCCOCCO | – | inactive
5 | Oc1cccc(O)c1 | – | inactive
6 | CCc1ccc(CCOc2ccc(CC3SC(=O)NC3=O)cc2)nc1 (stereo not given) | – | inactive
7 | ClC1=C(Cl)C(Cl)(Cl)C(Cl)=C1Cl | – | inactive
8 | CC(C)(C)c1cccc(C(C)(C)C)c1O | – | inactive
9 | O=C(OCCOCCOC(=O)c1ccccc1)c1ccccc1 | – | inactive
10 | CC(=O)CC(C)(C)O | 16200 nM (active) | –
11 | CCCCCCCCC(=O)O | – | inactive
12 | CC#C[C@]1(O)CC[C@H]2[C@@H]3CCC4=CC(=O)CCC4=C3[C@@H](c3ccc(N(C)C)cc3)C[C@@]21C | 132 nM (active) and 56 nM (active) and 36.7 nM (active) | –
13 | CC(O)CO (stereo not given) | – | inactive
14 | C=C(C)C(=O)OCCC(F)(F)C(F)(F)C(F)(F)C(F)(F)C(F)(F)C(F)(F)F | – | inactive
15 | COc1cc(CCC(=O)CC(=O)CCc2ccc(O)c(OC)c2)ccc1O | – | inactive
16 | CCCCCCCCCCCCc1ccccc1S(=O)(=O)O | – | inactive
17 | COC(=O)CCCCC(=O)OC | – | inactive
18 | N#C[C@@H]1CC(F)(F)CN1C(=O)CNC1CC2CCC(C1)N2c1ncccn1 (stereo not given in full) | 4000 nM (active) | –

Row | SMILES | AC50 | outcome
19 | O=C1OC2(c3ccccc31)c1cc(Br)c(O)c(Br)c1Oc1c2cc(Br)c(O)c1Br | 20500 nM (active) | inactive
20 | Cc1oc(-c2ccccc2)nc1CCOc1ccc(C[C@H](Nc2ccccc2C(=O)c2ccccc2)C(=O)O)cc1 | – | inactive
21 | CCCCCCCCOC(=O)CCCCCCCCC(=O)OCCCCCCCC | – | inactive
22 | CCC(C)(C)C1CCC(O)CC1 (stereo not given) | 2.38 µM (active) and 336 nM (active) | inactive
23 | Cc1cc(C)c(O)c(C)c1 | – | inactive
24 | CC(=O)NC1(c2cccc(F)c2)CCN(CC[C@@]2(c3ccc(Cl)c(Cl)c3)CN(c3ccccc3)C(=O)CO2)CC1 | – | inactive
25 | CCCCC[C@H](O)CC(=O)CCc1ccc(O)c(OC)c1 | – | inactive
26 | CN1CCC[C@H]1c1cccnc1 | – | inactive
27 | O=[N+]([O-])c1ccc(O)cc1 | – | inactive
28 | CCCCCCCC(=O)O | – | inactive
29 | O=C(/C=C/c1ccc(O)cc1)CC(=O)/C=C/c1ccc(O)cc1 | – | inactive
30 | CC[C@H](c1ccc(O)cc1)[C@@H](CC)c1ccc(O)cc1 | 6.89 nM (active) and 5.23 nM (active) and 2.6 nM (active) | –
31 | CCCCCCC(=O)O | – | inactive
32 | CN(C)C=O | – | inactive
33 | CC[C@H](C)[C@@H](C(=O)O)n1sc2ccccc2c1=O | – | inactive
34 | CCC(=C(c1ccc(O)cc1)c1ccc(OCCN(C)C)cc1)c1ccccc1 | 2.29 nM (active) | inactive
35 | COc1ccc([N+](=O)[O-])cc1N | – | inactive
36 | c1ccc2c(c1)Cc1ccccc1-2 | – | inactive
